Screens from PubChem.
mcGAS inh: inhibitors of mouse cGAS. recombinant cGAS, Kinase-Glo ATP depletion luminescence. 0.15% of 160,000 active. inhibition, % at 12.5 µM. Q8C6L5
Target sequence (Q8C6L5 whole entry, looked up): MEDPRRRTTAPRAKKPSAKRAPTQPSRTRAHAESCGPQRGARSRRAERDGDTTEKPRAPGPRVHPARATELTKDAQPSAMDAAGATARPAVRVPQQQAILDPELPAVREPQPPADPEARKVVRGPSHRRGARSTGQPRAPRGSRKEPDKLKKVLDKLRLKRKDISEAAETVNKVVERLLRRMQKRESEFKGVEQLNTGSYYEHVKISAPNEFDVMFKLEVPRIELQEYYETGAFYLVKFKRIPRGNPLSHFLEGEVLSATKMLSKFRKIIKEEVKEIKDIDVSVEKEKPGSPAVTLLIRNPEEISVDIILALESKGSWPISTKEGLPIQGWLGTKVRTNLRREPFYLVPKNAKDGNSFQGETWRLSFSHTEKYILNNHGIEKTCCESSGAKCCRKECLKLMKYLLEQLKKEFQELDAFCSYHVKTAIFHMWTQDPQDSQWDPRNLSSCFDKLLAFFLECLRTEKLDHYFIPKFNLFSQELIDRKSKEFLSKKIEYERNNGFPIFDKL
hcGAS inh: blocks human cGAS activity. Q8N884. recombinant h-cGAS, ATP depletion, Kinase-Glo luminescence. inhibition, % at 12.5 µM. 0.081% of 290,000 active. AID 1259398
NPYLR7 agonist: activates Aedes aegypti NPYLR7 receptor; activation, % at 10 µM; HEK293T NPYLR7/Galpha15, GCaMP6s calcium fluorescence; 0.15% of 270,000 active; in the data active = activation above about 40%
A number is an active result; 0 = inactive; - = no result shown. Hits are enriched below; roughly 0.28% of the tested compounds scored in any of these assays. Cut-off read from the data, not from the text of the source, unless noted: active = inhibition above about 40%; inactive = the rest.

SMILES	mcGAS inh	hcGAS inh	NPYLR7 agonist
O=C(NCc1ccc2c(c1)OCO2)c1csc(CSc2nnc(-c3ccccc3Cl)n2-c2ccccc2F)n1	0	0	0
COC(=O)C1=C(C)NC(C)=C(C(=O)OC)C1c1ccccc1[N+](=O)[O-]	51	0	0
Cn1c(=O)[nH]c2nnc(-c3cccnc3)nc2c1=O	58	41	0
COc1ccc(/C=C/C(=O)NCC2Cc3cccc(-c4cccnc4)c3O2)cc1 (stereo unspecified)	0	0	0
CC(=O)Nc1sc2c(c1-c1nc3ccccc3s1)CCN(C(C)C)C2	104	78	0
N#CC1C(=N)SC(=N)C(C#N)C1c1cccc(Cl)c1 (stereo unspecified)	0	0	0
CCc1ccc(/C=C2\Oc3c(ccc4c3CN(C3CCS(=O)(=O)C3)CO4)C2=O)cc1 (stereo unspecified)	0	0	66
COc1cc(C=C(C#N)S(=O)(=O)c2ccc(F)cc2)cc(OC)c1OC	-	0	0
O=C(O)CN1C(=O)/C(=C\c2ccc(OC(=O)c3ccc(Cl)cc3)cc2)SC1=S	0	0	0
COc1ccc2nc(C=Cc3cc(Br)c(O)c(OC)c3)sc2c1	-	0	81
CCCN(CC(=O)Nc1cc(-c2ccccc2)nn1-c1ccc(Cl)cc1)C(=O)Nc1cccc(Br)c1	0	0	0
CCCCOC(=O)N1C[C@@H](C(=O)O)[C@@H]2Oc3c(F)cccc3[C@@H]21	0	0	0
CC(=O)c1cccc(Nc2nnc(C(C)(C)C)c(=O)[nH]2)c1	-	0	0
COc1ccc(N=C(N)N)cc1	-	0	0
Cc1c(C(=O)O)cnc2c([N+](=O)[O-])cnn12	0	41	0
CCOC(=O)c1csc(N(C)S(=O)(=O)c2cc(F)ccc2F)n1	0	0	0
COc1ccc(CCN2COc3ccc4c(c3C2)O/C(=C\c2ccncc2)C4=O)cc1OC	0	0	55
Nc1ncnc2c1ncn2C1O[C@H](CO)[C@@H](O)[C@@H]1O (stereo partly specified)	0	0	0
COC[C@H]1C[C@H]2C[C@H](O)[C@@H](NC(=O)NCc3ccccc3F)[C@@]2(O)CO1	0	0	0
CCc1nnc(NC(=O)C(=O)N2CCCC(N3CCCC3=O)C2)s1 (stereo unspecified)	0	0	0
Nc1nc(-c2cc(I)c(O)c(I)c2)cs1	102	66	0
COc1ccc2c(c1)OCC(C=C(C#N)S(=O)(=O)c1ccc(Br)cc1)=C2	-	0	93
N#CC1C(=N)SC(=N)C(C#N)C1c1ccccc1I (stereo unspecified)	-	0	0
FC(F)(F)c1nc2ccccc2[nH]1	0	0	0
COc1ccc(-c2csc(NC(=O)Cn3cc(C(F)(F)F)cc(Cl)c3=O)n2)cc1	-	0	0
SMILES	mcGAS inh	hcGAS inh	NPYLR7 agonist
CC(C)N1CCc2c(sc(NC(=O)c3ccc([N+](=O)[O-])o3)c2-c2nc3ccccc3s2)C1	0	0	0
Cc1ccc(-c2cc(C(=O)N3CCOC(C)C3)c3ccccc3n2)o1 (stereo unspecified)	-	0	0
CC(c1cccnc1)N(C)Cc1nccn1C(C)C (stereo unspecified)	-	0	0
COc1ccc(CN(CC(C)C)C(=O)COCc2ccccc2)cc1OS(C)(=O)=O	0	0	0
Cc1cc(-c2ccccc2)cc2c3ccccc3c3ccccc3[n+]12	0	41	0
CC(C)c1ccc(S(=O)(=O)N=C2C=C(Cl)C(=O)c3ccccc32)cc1	-	0	0
COc1ccccc1OCCCOc1ccc(Br)cc1Cl	-	0	60
CCCCN1CCC(CCC(=O)c2cc(Cl)c(N)cc2OC)CC1	-	0	0
O=C(CC1=CCCCC1)NC1CC(=O)N(Cc2ccc(F)cc2)C1 (stereo unspecified)	-	0	0
CN(C)[C@@H]1[C@@H](NC2CCN(c3ccc4c(c3)CCC4)CC2)[C@H]2CCO[C@H]21	0	0	-
O=C1c2ccc(-c3nc4ccccc4c(=O)o3)cc2C(=O)N1c1ccc(Br)cc1	0	0	0
COc1ccccc1-c1cc(C(=O)NCCCN2CCOCC2)nc2c(-c3ccccc3)c(C)nn12	0	0	0
CC(C)OC(=O)C(C(=O)C(F)(F)F)c1cc(NS(=O)(=O)c2ccccc2)ccc1O (stereo unspecified)	-	0	0
O=C(NC(c1ccccc1)c1ccc2ccccc2n1)C1CCN(C(=O)Cc2cccs2)CC1 (stereo unspecified)	0	0	0
CO[C@@]1(NC(=O)C2SC(=C(C(N)=O)C(=O)O)S2)C(=O)N2C(C(=O)O)=C(CSc3nnnn3C)CS[C@@H]21 (stereo partly specified)	-	0	0
CCn1c(=O)c2c(nc(/C=C/c3ccc(OC)c(OC)c3)n2C)n(CC)c1=O	0	0	85
COc1ccc(S(=O)(=O)Oc2cccc(CN(C(=O)Nc3ccccc3OC)C3CC3)c2)cc1	42	0	0
COc1cc2cc(C(=O)NC(C)C)cc(-c3ccc(C)cc3)c2cc1OC	0	0	0
